From PubChem BioAssay (NCATS)
Values joined by “and” are separate entries in the source; they are usually repeats but may differ in a detail not shown here. Equal entries are not always repeated. Results filed as inconclusive are left out. Active and inactive are the calls of the source. The call rests on the fitted dose curve; in most records, active means well fitted curve in the direction sought with a large enough effect; inconclusive means small, poorly fitted or top-dose-only effect, or another doubt; inactive means no such curve, though single readings can be large; an effect the other way counts as inactive or inconclusive.

Assays:
[1] = molecular target: Cellular tumor antigen p53 (Homo sapiens) (UniProt P04637); test: Primary qHTS for small molecule compounds that upregulate eGFP-tagged delta133p53alpha (in N-terminal) cells. (AID 2060322); details: NCI-H358 eGFP-delta133p53alpha fluorescence, 24 h; activation: stronger effect = higher value;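 further: cells pre-induced with doxycycline then dosed without doxycycline; series mostly up to about 56 µM; 0% = DMSO vehicle and 100% = reference activator; nearly all actives have a fitted effect of over 75% in size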
Chain of Cellular tumor antigen p53 (Homo sapiens) (P04637 whole entry, looked up): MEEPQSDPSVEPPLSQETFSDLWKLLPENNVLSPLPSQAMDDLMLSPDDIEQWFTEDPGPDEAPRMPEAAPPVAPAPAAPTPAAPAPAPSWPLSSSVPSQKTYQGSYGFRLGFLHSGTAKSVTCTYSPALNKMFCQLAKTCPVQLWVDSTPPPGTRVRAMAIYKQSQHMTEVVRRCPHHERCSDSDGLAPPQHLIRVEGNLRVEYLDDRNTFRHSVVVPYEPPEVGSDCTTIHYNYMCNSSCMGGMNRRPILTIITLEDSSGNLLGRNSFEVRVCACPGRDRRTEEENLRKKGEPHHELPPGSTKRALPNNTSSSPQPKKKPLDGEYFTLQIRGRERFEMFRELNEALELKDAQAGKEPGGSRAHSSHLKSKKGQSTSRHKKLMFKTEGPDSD
Summary of the method: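 NCI-H358 cells pre-induced 24 h with 10 ng/ml doxycycline for eGFP-delta133p53alpha, plated dox-free and exposed 24 h at 37C to titrated compounds. Fixed, Hoechst-stained; gated GFP peak intensity by laser scanning cytometry, normalized to DMSO (0%) and 57.5 uM 5-azacytidine (100%).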

[2] = molecular target: Aldehyde dehydrogenase, mitochondrial (Homo sapiens) (UniProt P05091); test: qHTS for Inhibitors of the Aldehyde Dehydrogenase Family (ALDH2) Primary screen (AID 2061308);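 further: plate controls were vehicle for no effect and reference inhibitor for full effect; nearly all actives have a fitted effect of over 55% in size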
[3] = molecular target: Retinaldehyde dehydrogenase 3 (Homo sapiens) (UniProt P47895); test: qHTS for Inhibitors of the Aldehyde Dehydrogenase Family (ALDH1A3) Validation screen (AID 2061312); further: on the % scale 0 is the no-effect control and ±100 the full control effect; nearly all actives have a fitted effect of over 45% in size
[4] = molecular target: Retinaldehyde dehydrogenase 3 (Homo sapiens) (UniProt P47895); test: qHTS for Inhibitors of the Aldehyde Dehydrogenase Family (ALDH1A3) Primary screen (AID 2061315);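 further: plate controls were DMSO vehicle for no effect and reference inhibitor for full effect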

CN(CCc1ccc(Nc2ncc(-c3cccnc3)s2)cc1)Cc1ccccc1
inactive: activation [1] -8.59% | Potency [2] | Potency [3] | Potency [4]

Cc1ccc(C)c(OCCn2cc(C(=O)O)c3ccccc32)c1
inactive: activation [1] 7.16% | Potency [2] | Potency [3] | Potency [4]

CCNC(=O)C1CC(F)(c2ccc(CN3CCCC3)c(F)c2)C1 (centres undefined)
inactive: activation [1] -9.07% | Potency [2] | Potency [3] | Potency [4]

COc1ccc(CCN(C)CCCOc2nsc(-c3ccccc3)n2)cc1OC
inactive: activation [1] 13.4% | Potency [2] | Potency [3] | Potency [4]

Cn1c2ccc(NC(=O)c3ccccc3)cc2c(=O)n2nc(C(=O)O)cc12
inactive: activation [1] 8.59% | Potency [2] | Potency [3] | Potency [4]

CCCC(=O)C1CCN(c2ncnc3c2CN(C(=O)c2ccc(-c4ccccc4)cc2)CC3)CC1
inactive: activation [1] -12.4% | Potency [2] | Potency [3] | Potency [4]

CNc1ccc([N+](=O)[O-])cc1-n1cnc(-c2ccc(C(F)(F)F)cc2)c1
inactive: activation [1] 5.25% | Potency [2] | Potency [3] | Potency [4]

COC(=O)CCc1ccc(OCC(O)CNC(C)C)cc1 (centres undefined)
inactive: activation [1] 13.4% and 16.7% | Potency [2] | Potency [3] | Potency [4]

O=C(NCC1(c2nc(-c3ccccc3)cs2)CCOCC1)c1cccc(-c2noc(C(F)(F)F)n2)c1
inactive: activation [1] 1.43% | Potency [2] | Potency [3] | Potency [4]

COc1ccc(C#Cc2ccc(C(=O)N3CCC[C@@H](CO)C3)cc2)cc1
inactive: activation [1] -13.8% | Potency [2] | Potency [3] | Potency [4]

CN[C@@H]1[C@@H](O)[C@@H](O[C@@H]2[C@@H](O)[C@H](O[C@H]3O[C@H](CN)[C@@H](O)[C@H](O)[C@H]3O)[C@@H](N)C[C@H]2NC(=O)[C@@H](O)CN)OC[C@]1(C)O
inactive: activation [1] -2.86% | Potency [2] | Potency [3] | Potency [4]
